Compound activity as filed in PubChem.
Rows were chosen to be rich in hits. Some 12% of all compounds tested hit in one or more screens of this group.
SARS PLP yeast: blocks SARS-CoV papain-like protease in a yeast assay; S. cerevisiae expressing SARS-CoV PLpro, growth rescue; Potency, µM (highest dose often 32.9 µM), usual class: activators; actives 0.19% (n = 330,000); AID 485353; calls by dose curve; note: nearly all actives have a fitted effect of over 55% in size
AmpC inh detg: blocks E. coli AmpC beta-lactamase in detergent assay; P00811; AmpC hydrolysis of nitrocefin, absorbance 480 nm, 0.01% Triton; Potency, µM (series often up to 114 µM), usual class: inhibitors; actives 0.041% (n = 370,000); note: nearly all actives have a fitted effect of over 25% in size
Target sequence (P00811 whole entry, looked up): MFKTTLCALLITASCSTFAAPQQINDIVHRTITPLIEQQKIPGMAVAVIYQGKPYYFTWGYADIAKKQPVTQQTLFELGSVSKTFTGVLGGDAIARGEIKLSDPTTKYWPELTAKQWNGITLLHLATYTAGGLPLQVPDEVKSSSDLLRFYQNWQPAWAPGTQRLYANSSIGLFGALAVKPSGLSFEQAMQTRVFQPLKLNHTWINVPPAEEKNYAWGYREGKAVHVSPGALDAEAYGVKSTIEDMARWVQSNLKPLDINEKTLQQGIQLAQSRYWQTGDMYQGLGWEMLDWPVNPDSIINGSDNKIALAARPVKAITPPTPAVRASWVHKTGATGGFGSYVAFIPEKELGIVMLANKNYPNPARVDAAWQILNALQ
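AmpC (5.3 nM in the dispensed reagent) in 20 mM phosphate pH 7.0 with 0.01% (detergent screen) or 0.0001% Triton X-100 was preincubated with compounds for 15 min at room temperature. Nitrocefin was then added from an 800 uM solution, and hydrolysis was followed at 480 nm.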
Pf growth 48h: P. falciparum growth inhibition at 48 hours (one generation) | AID 504832 | P. falciparum luciferase growth in erythrocytes, 48 h | Potency, µM (series often up to 28.7 µM), hits mostly inhibitors | actives 5.9% (n = 310,000)
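Luciferase-expressing parasites in RBCs, 2% Hct / 0.1% parasitemia final; RPMI 1640 + 0.5% Albumax; 37 C, 5% CO2, one generation; luminescence read-out, lower signal = inhibition.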
Sm TGR inh: inhibitors of Schistosoma mansoni thioredoxin glutathione reductase | purified TGR, DTNB reduction, TNB absorbance 405 nm | actives 3% (n = 360,000) | Potency, µM (series often up to 114 µM), actives largely listed as inhibitors | Q962Y6 | AID 485364; note: nearly all actives have a fitted effect of over 60% in size
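First, TGR (20 nM dispensed) and NADPH were mixed with compound. Second, a 15 min room-temperature incubation followed. Third, further NADPH and then DTNB were added to start the reaction. Finally, TNB absorbance was monitored kinetically.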
AmpC inh no detg: inhibitors of E. coli AmpC beta-lactamase without detergent; P00811; Potency, µM (top dose mostly 57.1 µM), most hits filed as inhibitors; actives 0.52% (n = 330,000); AmpC nitrocefin hydrolysis, absorbance 480 nm, 0.0001% Triton; AID 485341; note: nearly all actives have a fitted effect of over 20% in size
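20 mM phosphate pH 7.0 + 0.01% (detergent screen) or 0.0001% Triton X-100; 5.3 nM AmpC reagent; cpd preinc 15 min RT; nitrocefin (800 uM stock) to start; A480 q20 s × 4 min; Activity was normalised to no-enzyme and no-compound control wells.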
Pf growth 96h: P. falciparum growth inhibition at 96 hour, primary screen for plastid delayed-death inhibitors | P. falciparum luciferase reporter growth, 96 h | Potency, µM (titrated, usually from 28.7 µM), actives largely listed as inhibitors | actives 6.9% (n = 320,000) | AID 504834
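Two-generation exposure (96 h) targets delayed-death phenotype. Reporter parasites carrying integrated firefly luciferase, in red cells at 2% hematocrit and 0.05% parasitemia final, kept at 37 C, 5% CO2; luminescence loss indicates inhibition.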
Numbers stand for hits; . = inactive; ? = inconclusive; / = not tested or not shown. Unless noted, calls come from the whole dose curve; as a rule, active = well fitted curve in the direction sought with a large enough effect; inconclusive = small, poorly fitted or top-dose-only effect, or another doubt; inactive = no such curve, though single readings can be large; an effect the other way counts as inactive or inconclusive.

SMILES	SARS PLP yeast	AmpC inh detg	Pf growth 48h	Sm TGR inh	AmpC inh no detg	Pf growth 96h
NS(=O)(=O)c1ccc(CCNC(=O)c2ccccc2OCc2ccc(F)cc2)cc1	.	?	.	.	11.2µM	.
CCCCN(C)C(=O)CCCCn1c(=O)[nH]c2cc(OCC)c(OCC)cc2c1=O	.	.	10µM	.	.	?
Cc1cc(Nc2cc(Cl)ccc2C)n2nc(Cc3ccccc3)nc2n1	/	.	/	.	/	/
COc1ccc(OC)c(CC2C(=O)Nc3ccc(Br)cc32)c1 (stereo not drawn)	/	.	/	.	/	/
COc1cc(-c2cc(C(=O)Nc3ccc(S(=O)(=O)NCc4ccco4)cc3)c3ccccc3n2)cc(OC)c1OC	.	.	10µM	.	.	17µM
CC(CN1CCC(n2nccc2NC(=O)CCCc2ccccc2)CC1)c1ccccc1 (stereo not drawn)	.	.	15µM	.	.	12µM
Cc1ccccc1NC(=O)CSc1nc2c(oc3ccccc32)c(=O)n1-c1ccccc1F	/	.	/	.	/	/
CCN1C(=O)/C(=C\C=C\c2ccccc2[N+](=O)[O-])SC1=S	.	.	?	.	.	.
CC1=CC(C)(C)N(S(=O)(=O)c2ccc(C)cc2)c2cc(C)ccc21	.	.	/	.	.	9.3µM
CCc1ccc(S(=O)(=O)/N=C2\C=C(Nc3cccc(C(=O)O)c3)C(=O)c3ccccc32)cc1	.	.	1.7µM	.	.	.
COc1ccccc1NC(=O)C1CCN(c2ncnc3c2nc2n3CCCCC2)CC1	.	.	?	.	.	10µM
CN(C)CCN(CC1CCCN(Cc2ccccc2F)C1)C(=O)c1ccc(F)cc1 (stereo not drawn)	.	.	?	.	.	.
COc1cc(NC(=O)C2CCN(S(=O)(=O)c3ccc4c(c3)oc(=O)n4C)CC2)cc(OC)c1	/	.	/	.	/	/
Oc1c(CN2CCCC(C(F)(F)F)C2)cc(Cl)c2ccccc12 (stereo not drawn)	.	.	?	2µM	.	?
CCOC(=O)C1CCN(c2ncnc3c2c(-c2ccccc2)cn3-c2ccc(Cl)cc2)CC1	/	.	/	.	/	/
O=C(NCCCCNC(=O)C1CCCC1)C1CCCC1	.	.	.	.	.	.
Cc1ccc(N2C(=O)[C@@H]3[C@H](C2=O)[C@H]2C=C(C(=O)c4ccccc4)C=CN2[C@@H]3C(=O)c2ccc(Cl)cc2)cc1	.	.	?	40µM	.	?
CCCN1CC(=O)N2C(c3ccccc3)c3[nH]c4ccccc4c3C[C@H]2C1=O (stereo partly drawn)	.	.	2.3µM	.	.	?
O=C(NCCCN1CCOCC1)c1ccc2c(=O)n(Cc3ccc(Cl)cc3)c(=S)[nH]c2c1	.	.	?	.	.	?
CCN1CCN(C(c2cc3cc4c(cc3[nH]c2=O)OCO4)c2nnnn2C(C)(C)CC)CC1 (stereo not drawn)	.	.	?	.	.	/
COc1ccc(Nc2cc(C)nc3nc(C)nn23)cc1Cl	.	?	/	.	.	.
N#CC1=C2SCN(C3CCCCC3)CN2C(=O)CC1c1ccc(F)cc1 (stereo not drawn)	/	.	/	3.5µM	/	/
O=C(O)CNC(=O)/C(=C/c1ccco1)NC(=O)/C=C/c1ccccc1	.	.	.	.	.	.
CCOc1cc(C(=O)OCc2cc(=O)n3nc(CC)sc3n2)cc(OCC)c1OCC	/	.	/	.	/	/
Cc1ccc(Nc2nc(CSc3nnc(-c4ccncc4)n3C)cs2)cc1	.	.	.	.	.	.
SMILES	SARS PLP yeast	AmpC inh detg	Pf growth 48h	Sm TGR inh	AmpC inh no detg	Pf growth 96h
Cc1ccc(-n2cc(CNCCc3ncc(C)[nH]3)c(-c3ccc(F)cc3)n2)cc1	.	.	1.7µM	.	.	.
COc1ccc(/C=C(/CC(=O)NCc2ccc(Cl)cc2)c2nc3ccccc3s2)cc1	.	.	.	.	17.8µM	?
CSc1ccc(CN2CCCN(C)CC2)cc1	.	.	.	.	.	.
COc1ccc(-c2c[n+](CC(=O)c3ccccc3)c3n2CCCCC3)cc1	.	.	?	.	.	?
CCCSc1nnc(N2C(=O)C(O)=C(C(=O)c3ccco3)C2c2ccccc2F)s1 (stereo not drawn)	.	.	.	7.1µM	.	.
COc1ccc(CCNC(=O)C(=O)NCC(c2ccco2)S(=O)(=O)c2ccc(C)cc2)cc1 (stereo not drawn)	/	.	/	.	/	/
COc1ccc(-c2nncnn2)cc1	.	?	?	.	.	6.6µM
c1ccc2c(c1)Sc1ccccc1N2CCN1CCCC1	/	/	17µM	/	/	15µM
Cc1ccc(N(CC(=O)Nc2ccc(Br)c(C)c2)S(=O)(=O)c2cccs2)cc1	/	.	/	.	/	/
COc1cccc(-c2nc(CS(=O)(=O)CC(=O)NC3CCCc4ccccc43)c(C)o2)c1 (stereo not drawn)	.	.	/	.	.	?
COc1cc(O)c(C(CC(=O)N2CCCCC2)c2ccc(N(C)C)cc2)c(OC)c1 (stereo not drawn)	.	.	.	.	.	.
S=C1NC[C@H](c2ccccc2)N1CCCCC1CCCCC1	.	.	11.7µM	.	.	6.57µM
Cc1ccc(CSc2nc3ccncc3[nH]2)cc1	.	.	/	.	.	?
COc1cccc(N2CCN(C3CC(=O)N(c4ccc(C)c(Cl)c4)C3=O)CC2)c1 (stereo not drawn)	.	?	.	.	.	.
Cc1nn(-c2ccccc2)nc1-c1nnc(-c2ccc(C(F)(F)F)cc2)o1	.	.	0.26µM	.	.	?
Cc1ccc(C(C)C)c(OCC(=O)OCC(=O)NC2CCS(=O)(=O)C2)c1 (stereo not drawn)	.	.	.	.	.	.
Cc1cccc(C(=O)O/N=C(\N)Cc2cccc3ccccc23)c1	.	.	3.3µM	.	.	?
Cc1ccc(C(=O)N/N=C/c2ccc([N+](=O)[O-])s2)cc1	.	.	?	.	.	.
